Screening results (PubChem)
DAX1 inh-1 – blocks DAX1 repression of SF-1 activated StAR promoter; HEK293T StAR-luciferase reporter, SF-1/DAX-1 repression relief; inhibition, % at 6.8 µM; hit rate 1.1% among 370,000; AID 652010;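 active = inhibition above the mean over all tested compounds plus 3 SD, cut at about 3.6% in these data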;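 also: 0% = DAX-1 cells with DMSO and 100% = cells lacking DAX-1 with DMSO; higher inhibition means more luminescence from relief of DAX-1 repression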
ssDAF12 agonist – S. stercoralis DAF-12 activation, primary screen | activation, % at 6.8 µM | AID 652126 | hit rate 1% among 370,000 | HEK293 ssDAF-12/GRIP1 lit1-tk-luc reporter, luminescence; % of 3 µM dafachronic acid response;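 active = activation above the mean over all tested compounds plus 3 SD, cut at about 0.9% in these data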;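 also: 0% = DMSO-only wells and 100% = 3 µM delta7-dafachronic acid wells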
hcDAF-12 act – activators of H. contortus DAF-12 nuclear receptor | HEK293 hcDAF-12 lit1-tk-luc reporter, luminescence; 0% DMSO, 100% Δ7-dafachronic acid | activation, % at 6.8 µM | hit rate 1.4% among 370,000;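 active = activation above the mean of all tested compounds plus 3 SD, cut at about 5.5% in these data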;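 also: 100% = response to 3 µM Δ7-dafachronic acid high control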
hgDAF12 agonist – activates the H. glycines DAF-12 receptor ligand-binding domain | HEK293 GAL4-hgDAF12 UAS-luciferase reporter, agonist luminescence; normalized to butyrate control | hit rate 1.8% among 370,000 | activation, % at 6.8 µM;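 active = activation above a cutoff set at the mean of all screened compounds plus 3 SD, cut at about 10% in these data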;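 also: 0% = DMSO wells and 100% = sodium butyrate wells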
DAX1 inh-2 – NR0B1 (DAX1) inhibition | hit rate 0.99% among 340,000 | inhibition, % at 6.75 µM | HEK293 Gal4-DAX1 luciferase reporter, luminescence;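 active = inhibition above the mean over all tested compounds plus 3 SD, cut at about 4.2% in these data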;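 also: 0% = DAX1-transfected cells with DMSO and 100% = empty-vector control cells with DMSO; inhibition shows as a rise in luminescence from relieved DAX1 repression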
LXR ag – counter-screen for hcDAF-12 agonists: agonists of human LXR-beta; shares compounds with hcDAF-12 act; HEK293 Gal4-LXR tk-luc reporter, luminescence, 24 h; normalized: DMSO 0%, positive control 100%; activation, % at 6.8 µM; 3,400 tested, under 10 active;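 active = mean percent activation of the reporter above a cutoff set as the average over tested compounds plus their standard deviation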
Target sequence (P55055 whole entry, looked up, the tested form may be a part): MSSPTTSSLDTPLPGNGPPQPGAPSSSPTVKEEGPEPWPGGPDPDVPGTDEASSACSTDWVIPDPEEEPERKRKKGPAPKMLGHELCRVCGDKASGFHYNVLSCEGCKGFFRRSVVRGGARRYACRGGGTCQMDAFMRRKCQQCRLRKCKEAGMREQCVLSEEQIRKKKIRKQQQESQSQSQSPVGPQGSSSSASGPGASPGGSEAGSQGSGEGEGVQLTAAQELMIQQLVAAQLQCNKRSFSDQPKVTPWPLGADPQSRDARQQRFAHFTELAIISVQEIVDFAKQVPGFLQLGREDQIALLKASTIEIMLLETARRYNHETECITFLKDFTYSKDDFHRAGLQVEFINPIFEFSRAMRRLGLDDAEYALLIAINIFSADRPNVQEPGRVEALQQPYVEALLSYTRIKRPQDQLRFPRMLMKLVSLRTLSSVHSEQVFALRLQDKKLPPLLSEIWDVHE
hcDAF12 conf – hcDAF-12 agonism, confirmation assay; AID 743032; hit rate 61% among 3,400; activation, % at 6.8 µM; shares compounds with hcDAF-12 act; HEK293 hcDAF-12 lit1-tk-luc reporter, luminescence; % of Δ7-dafachronic acid response;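 active = mean activation across triplicate tests above the threshold derived from the earlier primary screen, cut at about 5.5% in these data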;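 also: 0% = DMSO only wells and 100% = 3 µM Δ7-dafachronic acid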
The depositor's hits bear a star. Most compounds without a hit are left out; they make up all but 4.1% or so of the library.

`O=C(Nc1cccnc1Cl)c1cc2ccccc2o1` gave DAX1 inh-1 3, ssDAF12 agonist 2.8*, hcDAF-12 act 9.3*, hgDAF12 agonist 12*, DAX1 inh-2 4.2*, LXR ag 1 and hcDAF12 conf 5.
`Cc1ccc(-n2nnc(-c3cc4ccccc4n3C)n2)cc1` gave DAX1 inh-1 1, ssDAF12 agonist 1.0*, hcDAF-12 act 9.7*, hgDAF12 agonist 3, DAX1 inh-2 2, LXR ag 1 and hcDAF12 conf 13*.
`Cc1ccc(NC(=O)Nc2nc3ccc(S(C)(=O)=O)cc3s2)cc1` gave DAX1 inh-1 0, ssDAF12 agonist -1, hcDAF-12 act -3, hgDAF12 agonist -2 and DAX1 inh-2 -1.
`COc1ccc(C(=S)N2CCOCC2)cc1OS(=O)(=O)c1ccc(Br)cc1` gave DAX1 inh-1 2, ssDAF12 agonist -1, hcDAF-12 act 0, hgDAF12 agonist -2 and DAX1 inh-2 1.
Nc1c(Cl)c(Cl)nc(C(=O)N/N=C/c2ccco2)c1Cl was read as DAX1 inh-1 0, ssDAF12 agonist 0, hcDAF-12 act 6.9*, hgDAF12 agonist 3, DAX1 inh-2 -1, LXR ag 0 and hcDAF12 conf 3.
CN(C(=O)COc1cc(=O)n(C)c2ccccc12)c1ccc(Br)cc1 was read as DAX1 inh-1 0, ssDAF12 agonist 0, hcDAF-12 act 6.8*, hgDAF12 agonist 1, DAX1 inh-2 1, LXR ag 0 and hcDAF12 conf 3.
`COC(=O)CN1CCN(C(=O)c2csc(N3CCOCC3)n2)CC1` gave DAX1 inh-1 1, ssDAF12 agonist -1, hcDAF-12 act -3 and hgDAF12 agonist 0.
Cc1cc(C(=O)CSc2nnc(-c3ccccc3F)o2)c(C)n1Cc1cccs1 was read as DAX1 inh-1 0, ssDAF12 agonist -1, hcDAF-12 act 1, hgDAF12 agonist 0 and DAX1 inh-2 -2.
`CCN(C(=O)c1cccc2c1-c1ccccc1C2=O)c1ccccc1` gave DAX1 inh-1 -1, ssDAF12 agonist -1, hcDAF-12 act 0 and hgDAF12 agonist 3.
For O=C(CCNC(=O)c1ccccc1Cl)NNC(=O)c1ccccc1O the results were DAX1 inh-1 1, ssDAF12 agonist 0, hcDAF-12 act -1, hgDAF12 agonist 2 and DAX1 inh-2 1.
Screening COc1ccccc1/C=N\Nc1ccccc1[N+](=O)[O-] returned DAX1 inh-1 1, ssDAF12 agonist -1, hcDAF-12 act 7.0*, hgDAF12 agonist 6, DAX1 inh-2 7.9*, LXR ag 2 and hcDAF12 conf 6.4*.
For O=C(c1cc(-c2ccc(Cl)c(Cl)c2)on1)N1CCCCC1 the results were DAX1 inh-1 1, ssDAF12 agonist 0, hcDAF-12 act 2, hgDAF12 agonist 7 and DAX1 inh-2 1.
`O=C(Nc1ncccn1)c1cccc(F)c1` gave DAX1 inh-1 0, ssDAF12 agonist 0, hcDAF-12 act 7.0*, hgDAF12 agonist 8, DAX1 inh-2 -1, LXR ag 0 and hcDAF12 conf 1.
CCOC(=O)[C@]12CCCC3=C1N(CCC3)C(=O)[C@@H](CC(=O)NCCCCc1ccccc1)C2 was read as DAX1 inh-1 -1, ssDAF12 agonist -1, hcDAF-12 act -2 and hgDAF12 agonist -1.
For Cc1ccc(Nc2nnc(SCC3CCCCO3)s2)cc1 (configuration not stated) the results were DAX1 inh-1 0, ssDAF12 agonist 0, hcDAF-12 act 4, hgDAF12 agonist 4 and DAX1 inh-2 0.
`CCc1nc2oc3ccccc3c(=O)c2c(=O)n1-c1ccc(C)cc1` gave DAX1 inh-1 3, ssDAF12 agonist 4.0*, hcDAF-12 act 12*, hgDAF12 agonist 11*, LXR ag 1 and hcDAF12 conf 14*.
For c1ccc2c(c1)Cn1nnnc1-2 the results were DAX1 inh-2 1.
For COc1ccc(NS(=O)(=O)NC(=O)c2c(C)n(C)c3ccccc23)cc1 the results were DAX1 inh-1 0, ssDAF12 agonist 0, hcDAF-12 act 7.3*, hgDAF12 agonist 6, DAX1 inh-2 -1, LXR ag 0 and hcDAF12 conf 1.
Screening Clc1ccc2nc(-c3ccc4c(c3)OCO4)cn2c1 returned DAX1 inh-1 3.7*, ssDAF12 agonist -1, hcDAF-12 act 7.5*, hgDAF12 agonist 5, DAX1 inh-2 -1, LXR ag 1 and hcDAF12 conf 7.1*.
COc1ccc(CNC(=O)CN(c2ccccc2)S(=O)(=O)N(C)C)cc1 was read as DAX1 inh-1 1, ssDAF12 agonist -1, hcDAF-12 act -1, hgDAF12 agonist -2 and DAX1 inh-2 0.
`CCOC(=O)[C@@]12CN(C(=O)OC(C)(C)C)CC=C1N(Cc1ccc(OC)cc1)C(=O)[C@H]2CC(=O)N1CCN(C(=O)c2ccco2)CC1` gave DAX1 inh-1 0, ssDAF12 agonist -2, hcDAF-12 act -2 and hgDAF12 agonist -2.
COc1ccccc1NC(=O)Nc1ccc2c(c1)nnn2C was read as DAX1 inh-1 2, ssDAF12 agonist -1, hcDAF-12 act 2, hgDAF12 agonist 0 and DAX1 inh-2 1.
`O=C(Nc1nccs1)C1Cc2ccccc2CN1S(=O)(=O)c1ccc(F)cc1` (configuration not stated) gave DAX1 inh-1 3, ssDAF12 agonist 1, hcDAF-12 act 11*, hgDAF12 agonist 12*, DAX1 inh-2 1, LXR ag 1 and hcDAF12 conf 7.7*.
`Cc1ccc(/C=C/C(=O)C2C(=O)c3ccccc3C2=O)cc1` gave DAX1 inh-1 2, ssDAF12 agonist 0, hcDAF-12 act 8.7*, hgDAF12 agonist 8, DAX1 inh-2 -2, LXR ag 1 and hcDAF12 conf 12*.
`Cc1cc(NC(=O)CSc2nnc(-c3ccncc3)n2Cc2ccccc2)n(-c2ccccc2)n1` gave DAX1 inh-1 0, ssDAF12 agonist 0, hcDAF-12 act 0, hgDAF12 agonist 0 and DAX1 inh-2 -1.
CSc1nc(=S)n(Cc2ccccc2)c(C)c1C(C)=O was read as DAX1 inh-1 1, ssDAF12 agonist -1, hcDAF-12 act 9.1*, hgDAF12 agonist 0, DAX1 inh-2 0, LXR ag 0 and hcDAF12 conf 1.
For Cc1cc(C)nc(SCC(=O)Nc2ccc(S(=O)(=O)Nc3ncccn3)cc2)n1 the results were DAX1 inh-1 0, ssDAF12 agonist 0, hcDAF-12 act 0, hgDAF12 agonist -2 and DAX1 inh-2 0.
